Consider 15 compounds from PubChem BioAssay (EPA / NIEHS).

A short description of experiment [1]: APR_HepG2_P-H2AX_72hr: Apredica 72-hour HepG2 Assay for H2AX Phosphorylation (AID 2282916).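 Further: phospho-histone H2A.x immunostain intensity per cell marking DNA damage.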 The settings on record: imaging, actives raise or lower the signal. The gist of the method: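 Following 72 hr treatment with 0.39–200 uM compound, HepG2 cells were formaldehyde-fixed, permeabilized and stained for phospho-H2A.x; signal was measured by high-content imaging and fitted bidirectionally against DMSO controls.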

The nature of experiment [2]: APR_HepG2_MitoMembPot_72hr: Apredica 72-hour HepG2 Assay for Mitochondrial Membrane Potential (AID 2282917). As to conditions: imaging, actives raise or lower the signal. An outline of the steps:
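HepG2 cells dosed 72 hr with compound at 0.39–200 uM in duplicate, 0.5% v/v DMSO final. Mitochondria stained with 250 nM MitoTracker Red CMXRos for 30 min before formaldehyde fixation, imaged by high-content fluorescence; bidirectional fit versus DMSO.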

A short description of experiment [3]: APR_HepG2_MitoticArrest_72hr: Apredica 72-hour HepG2 Assay for Mitotic Arrest (AID 2282918). As to conditions: high-content imaging, actives raise or lower the signal. An outline of the steps: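 HepG2, 72 hr exposure, 0.39–200 uM in duplicate, 0.5% v/v DMSO final. Formaldehyde-fixed, Triton-permeabilized, anti-phospho-histone H3/FITC plus Hoechst. ArrayScan imaging at 20x; curves fit bidirectionally against DMSO baseline.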

Experiment [4] can be described thus: APR_HepG2_MicrotubuleCSK_72hr: Apredica 72-hour HepG2 Assay for Microtubule CSK Stabilty (AID 2282919). The settings on record: HepG2 microtubule cytoskeleton, high-content imaging, actives raise or lower the signal. The gist of the method: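 HepG2 cells were exposed 72 hr to compound at 0.39–200 uM in duplicate (0.5% DMSO final), then fixed and permeabilized. Alpha-tubulin immunofluorescence was imaged by high-content microscopy, with bidirectional fitting against DMSO and taxol as positive control.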

Experiment [5] in a line: APR_HepG2_P-H2AX_24hr: Apredica 24-hour HepG2 Assay for H2AX Phosphorylation (AID 2282920). The settings on record: high-content imaging, actives raise or lower the signal. The gist of the method:
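HCS fluorescence imaging of phospho-H2A.x immunostain (with Hoechst 33342 nuclear counterstain) in HepG2 after 24 hr compound exposure; 10 concentrations, 0.39–200 uM, duplicate wells, 0.5% v/v DMSO. Gain or loss of signal fitted relative to DMSO baseline.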

Experiment [6] is described as follows: APR_HepG2_StressKinase_72hr: Apredica 72-hour HepG2 Assay for Stress Kinase (AID 2282921). The settings on record: HepG2 stress kinase (phospho-c-Jun) imaging, actives raise or lower the signal. An outline of the steps: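 Fluorescence intensity of Cy3-tagged anti-phospho-c-Jun antibody, quantified per cell from Hoechst-defined nuclei across six images per well, served as the read-out following 72 h exposure (0.39–200 uM, 0.5% v/v DMSO).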

The nature of experiment [7]: APR_HepG2_StressKinase_24hr: Apredica 24-hour HepG2 Assay for Stress Kinase (AID 2282922). The settings on record: HepG2 stress kinase (phospho-c-Jun) imaging, actives raise or lower the signal. The gist of the method: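 HepG2 cells exposed 24 h to 0.39–200 uM compound in duplicate (0.5% v/v DMSO final). Cells fixed in 3.7% formaldehyde, permeabilized and immunostained for phospho-c-Jun; read by high-content fluorescence imaging, fitted bidirectionally against DMSO.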

A short description of experiment [8]: APR_HepG2_p53Act_72hr: Apredica 72-hour HepG2 Assay for p53 Activation (AID 2282923).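 Further: average cellular p53 protein immunofluorescence intensity in HepG2 cells.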 As to conditions: high-content imaging, actives raise or lower the signal. An outline of the steps: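 HepG2 monolayers receive test compounds in duplicate at ten concentrations (0.39 through 200 uM) for 72 hr. They are then formaldehyde-fixed, antibody-labelled for p53, Hoechst-stained and imaged, with activity fitted bidirectionally versus DMSO.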

The nature of experiment [9]: APR_HepG2_MitoMass_72hr: Apredica 72-hour HepG2 Assay for Mitochondrial Mass (AID 2282924).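 Further: MitoTracker Red CMXRos stain intensity per cell imaged as mitochondrial mass.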 As to conditions: high-content imaging, actives raise or lower the signal. The gist of the method: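 HepG2 cells dosed 72 hr at 0.39–200 uM (0.5% DMSO), in duplicate. MitoTracker Red CMXRos 250 nM loaded 30 min before formaldehyde fixation; high-content fluorescence imaging, bidirectional fit versus DMSO.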

A short description of experiment [10]: APR_HepG2_NuclearSize_72hr: Apredica 72-hour HepG2 Assay for Nuclear Size (AID 2282925). The settings on record: high-content imaging, actives raise or lower the signal. The gist of the method: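 HepG2 cells dosed 72 h at 0.39–200 uM (10 concentrations, duplicate) in 0.5% v/v DMSO final. Fixed, Hoechst 33342-stained nuclei imaged; nuclear diameter measured by automated image analysis. Bidirectional fit versus DMSO.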

Structures are written as SMILES. The source made the active and inactive calls. How the source made its calls: active means hit-call score of the fitted dose curve at least 0.9, where 1 is the maximum; inactive means score below 0.9.

On to `C1CC2OC2CC1C1CO1` (centres undefined), for which the compound was classed as inactive in experiment [1], in experiment [2], in experiment [3], in [4], in [5] and in experiment [6]. Moreover, the compound was classed as inactive in experiment [7], in experiment [8], in [9] and in [10].

Regarding `CCC(C)(CC)c1cc(NC(=O)c2c(OC)cccc2OC)on1`, the call in experiment [1], in [2], in experiment [3], in experiment [4], in [5] and in experiment [6] was inactive. Also, the compound was classed as inactive in experiment [7], in experiment [9] and in experiment [10].

Regarding `Cc1cc2c3c(c1)C(c1ccccc1)=N[C@@H](NC(=O)c1ccncc1)C(=O)N3CC2`, the compound was called inactive in experiment [1], in experiment [2], in experiment [3], in [4], in experiment [5] and in experiment [6]. Moreover, the compound was classed as inactive in experiment [7], in experiment [8], in [9] and in experiment [10].

Consider `O=S(=O)(O)C(F)(F)C(F)(F)C(F)(F)C(F)(F)F`, for which the outcome in experiment [1], in experiment [2], in experiment [3], in experiment [4], in experiment [5] and in experiment [6] was inactive. The compound was classed as inactive in [7], in [8], in [9] and in experiment [10].

`Cc1cccc(C)c1N`: the result in [1], in experiment [2], in [3], in experiment [4], in experiment [5] and in [6] was inactive. The call in [7], in experiment [8], in [9] and in [10] was inactive.

Take `Clc1ccc(C(Cl)(Cl)Cl)cc1`: the compound was classed as inactive in experiment [1], in [2], in [3], in experiment [4], in experiment [5] and in experiment [6]. For the same compound, the compound was called inactive in experiment [7], in [8], in experiment [9] and in experiment [10].

`COS(=O)(=O)OC`: the call in experiment [1], in [2], in [3], in experiment [4], in experiment [5] and in experiment [6] was inactive. In addition, the call in experiment [8], in experiment [9] and in experiment [10] was inactive.

`CC(C)C(=O)OCC(C)(C)C(OC(=O)C(C)C)C(C)C` (centres undefined): the call in experiment [1], in experiment [2], in experiment [3], in [4], in experiment [5] and in [6] was inactive. Moreover, the call in experiment [8], in experiment [9] and in experiment [10] was inactive.

As to `Oc1ccc(C(c2ccc(O)cc2)(C(F)(F)F)C(F)(F)F)cc1`, the outcome in [1], in experiment [2], in experiment [3], in experiment [4], in [5] and in experiment [6] was inactive. Besides, the result in [7], in experiment [8], in [9] and in [10] was inactive.

Regarding `Cc1cc(O)ccc1Cl`, the call in [1], in [2], in [3], in [4], in experiment [5] and in [6] was inactive. Also, the call in [7], in experiment [8], in experiment [9] and in experiment [10] was inactive.

On to `CCNc1nc(NC(C)C)nc(SC)n1`, for which the compound was classed as inactive in experiment [1], in experiment [3], in experiment [4], in [5], in experiment [6] and in experiment [7]. Also, the result in experiment [9] and in [10] was inactive. Besides, the AC50 in experiment [2] is 59.6 µM (active).

`Cc1ccccc1CO[C@@H]1C[C@@]2(C(C)C)CC[C@]1(C)O2`: the outcome in experiment [1], in [2], in [3], in experiment [4], in experiment [5] and in [6] was inactive. Also, the result in experiment [7], in [9] and in experiment [10] was inactive.

`O=C(NC(=O)c1cc(F)c(F)cc1Cl)Nc1cc(F)ccc1N1CCC(C(=O)O)CC1`: the call in experiment [1], in experiment [2], in [3], in experiment [4], in experiment [5] and in experiment [6] was inactive. Besides, the call in experiment [8], in experiment [9] and in [10] was inactive.

For `CCCCCCCCCC[N+](C)(C)CCCCCCCCCC`, the AC50 in experiment [1] was 5.55 µM (active); in [2] it was 41.2 µM (active); in [3] it was 3.61 µM (active); in experiment [4], 15.6 µM (active); in experiment [5] it was 6.27 µM (active); in experiment [8] it was 3.25 µM (active). In addition, the AC50 in experiment [9] was 3.13 µM (active). The compound was classed as inactive in [6], in [7] and in [10].

In the case of `CCC(=O)O[C@H]1CC[C@H]2[C@@H]3CCC4=CC(=O)CC[C@]4(C)[C@H]3CC[C@]12C`, the AC50 is 86.5 µM (active) in experiment [1]; 114 µM (active) in experiment [2]; 65 µM (active) in experiment [3]; 158 µM (active) in experiment [4]; 108 µM (active) in [5]; 89.9 µM (active) in experiment [8]. Further, the AC50 in experiment [9] was 92.1 µM (active); in experiment [10], 50.8 µM (active). Moreover, the compound was classed as inactive in experiment [6] and in [7].

Usually AC50 stands for the concentration at which the activity in the assay is half-maximal.
